Hits are enriched below; roughly 6.2% of the tested compounds scored in any of these assays.
LASV entry inh – qHTS for Inhibitors of binding or entry into cells for Lassa Virus; Lassa virus pseudotype entry inhibition, cell reporter; 300,000 compounds, 1.2% hits; Potency, µM (titrated, usually from 37.9 µM), most hits filed as inhibitors; calls by dose curve; tested in HEK293 cells; also: nearly all actives have a fitted effect of over 50% in size
MARV entry inh – qHTS for inhibitors of binding or entry into cells for Marburg Virus; Marburg virus pseudotyped entry inhibition, cell reporter; Potency, µM (doses to about 37.8 µM), usual class: inhibitors; 300,000 compounds, 1.8% hits; calls by dose curve; tested in HEK293 cells
HCMV inh – qHTS Assay for inhibitors of the human cytomegalovirus (HCMV); activity change, negative = inhibition, % at 57.5 µM; 410,000 compounds, 4.5% hits; HFF cells, HCMV-luciferase reporter, 72 h; active compounds read low; in the data active = activity change below about -60%; inconclusive = no clear call, values can overlap the other calls; inactive = above about -39%
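After 16 h attachment at 37C, HFF cells received test compound and HCMV-luciferase (1 PFU/cell); reporter luminescence read 72 h later, data normalized against buffer-only and known inhibitor Salinomycin.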
FMDV inh – High Throughput Screening for Foot and Mouth Disease Virus Antivirals; FMDV antiviral cell-based qHTS; Potency, µM (highest dose often 57.9 µM), usual class: inhibitors; 410,000 compounds, 1.2% hits; calls by dose curve; tested in HEK293T cells; also: read-out not given here; nearly all actives have a fitted effect of over 45% in size
Each line names hits and unclear results; the compound was inactive in the other large screens; ! = repeats disagree.

COc1ccc(C)cc1NC(=O)NCc1ccc2c(c1)CCN2C(=O)c1ccccc1	LASV entry inh inconclusive, HCMV inh -92, FMDV inh inconclusive (no result: MARV entry inh)
O=C(/C=C/c1ccc(Br)o1)NCCCN1CCOCC1	none (no result: LASV entry inh, MARV entry inh)
CCCCCCCCCn1c2c(c(=N)c3c1CCC3)CCC2	LASV entry inh 1.4µM, MARV entry inh inconclusive, FMDV inh 5.6µM (no result: HCMV inh)
Cc1ccc(NC(=O)CSc2nnc(COc3ccc(C#N)cc3)n2-c2ccccc2)cc1C	LASV entry inh inconclusive, MARV entry inh 7.3µM
O=C(c1ccccc1Br)N1CCCC(c2nc(-c3cccs3)no2)C1 (stereo not drawn)	HCMV inh -89 (no result: LASV entry inh, MARV entry inh)
CCn1c2c(c(=N)c3ccccc31)CCC2	HCMV inh -77, FMDV inh inconclusive
CCOC(=O)CSCCOc1ccc(C=C2C(=O)NC(=O)NC2=O)cc1OC	none
CCOc1ccc2nc(NC(=O)CSc3nnc(-c4ccncc4)n3CC3CCCO3)sc2c1 (stereo not drawn)	none
C=C(C)CNC(=S)N/N=C(\C)c1ccc(OC)cc1	LASV entry inh inconclusive, MARV entry inh inconclusive, HCMV inh -70
O=C1CN(C(=O)/C=C/c2ccc(Cl)cc2Cl)CCN1	MARV entry inh inconclusive
CCOC(=O)N1CCN(S(=O)(=O)c2ccc(C)cc2)C1c1ccccc1 (stereo not drawn)	FMDV inh inconclusive
O=[N+]([O-])c1ccc(C[n+]2c(-c3ccccc3)cc(-c3ccccc3)cc2-c2ccccc2)cc1	HCMV inh -63 (no result: LASV entry inh, MARV entry inh)
Fc1cccc(NC(=S)NCCc2ccccc2)c1	LASV entry inh inconclusive, MARV entry inh inconclusive, HCMV inh -78.6
COc1ccc(CNC(=S)N/N=C(/C)c2ccccc2)cc1	LASV entry inh 14µM, MARV entry inh inconclusive
Cc1cc(NC(=O)CCCN2C(=O)/C(=C\c3cccs3)SC2=S)no1	MARV entry inh inconclusive
CNS(=O)(=O)c1ccc2ccccc2c1	none
CCOC(=O)C(C)(C)N(Cc1ccc(C)cc1)S(=O)(=O)c1ccc(Cl)c([N+](=O)[O-])c1	LASV entry inh inconclusive, MARV entry inh inconclusive, FMDV inh 25.1µM
Nc1c(Br)cc(Br)c2c1-c1ccc([N+](=O)[O-])cc1C2	HCMV inh -80
O=C(Nc1ccc(S(=O)(=O)N2CCOCC2)cc1)c1ccc([N+](=O)[O-])o1	MARV entry inh inconclusive, HCMV inh -98.5
O=C(CN1CCC(n2nnc3cc(F)ccc32)CC1)N1CCc2ccccc2C1	MARV entry inh inconclusive (no result: FMDV inh)
O=[N+]([O-])c1cccc(NC(=S)NCCc2ccccc2)c1	MARV entry inh inconclusive, HCMV inh -95.4, FMDV inh inconclusive
OCCN1CCN(c2nc(N3CCCCC3)nc(N3CCCCC3)n2)CC1	MARV entry inh inconclusive, HCMV inh inconclusive
Cc1ccc(-c2nc(P(=O)(c3ccccc3)c3ccccc3)c(N3CCOCC3)o2)cc1	LASV entry inh inconclusive, MARV entry inh 10µM
CCc1ccc(/C=C/C(=O)C2C(=O)c3ccccc3C2=O)cc1	LASV entry inh 2.31µM, MARV entry inh inconclusive (no result: FMDV inh)
Cc1ccc(Nc2nc(OC(C(F)(F)F)C(F)(F)F)nc(N3CCOCC3)n2)cc1	MARV entry inh 1µM, FMDV inh inconclusive
CN(C)c1ccc(NC(=S)c2ccccn2)cc1	LASV entry inh 0.89µM, MARV entry inh 0.82µM, HCMV inh -91, FMDV inh 2.8µM
COCCOC1CCN(Cc2cn(Cc3ccccc3)nc2-c2cc3ccccc3o2)CC1	none (no result: LASV entry inh, MARV entry inh)
COc1ccc(C(=O)COC(=O)C(C)N2C(=O)C3C4CCC(C4)C3C2=O)cc1 (stereo not drawn)	none
O=C(C[n+]1ccc(C(=O)NCc2ccccc2)cc1)c1ccc2c(c1)OCCO2	none
Cc1c(C(=O)Nc2ccc(Cc3ccncc3)cc2)cccc1[N+](=O)[O-]	MARV entry inh inconclusive, HCMV inh -78.8
CCOc1ccc(C(=O)NCc2ccc3c(c2)CCN3C(=O)c2ccccc2)cc1	none (no result: MARV entry inh)
CC(C)c1ccc(S(=O)(=O)N2CCN(C(C)C(=O)N3CCCC3)CC2)cc1 (stereo not drawn)	LASV entry inh inconclusive, HCMV inh -70.0
CCOc1ccccc1NC(=S)N(CCCN1CCOCC1)Cc1cn(C)c2ccccc12	LASV entry inh inconclusive, MARV entry inh inconclusive, HCMV inh inconclusive
CC1(C)C2CCC1(C)C1(C2)NC(=O)c2ccccc2O1 (stereo not drawn)	none

Source: PubChem
